# Experimental data as given in the supplement of paper PMC9588786.
# ± gives the standard deviation of the averaged measurements.
# System: HT-1080
# Experiment: relative cell viability with RSL3 co-treatment (fraction of control); higher = stronger protection from RSL3-induced ferroptosis (higher viability)
# Conditions: 10 µM
# 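Further: viability read as CCK-8 absorbance at 450 nm in cells co-exposed to the GPX4 inhibitor RSL3, relative to a 0.01% DMSO vehicle control.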
row,SMILES,relative cell viability
1,Oc1cc(O)cc(/C=C/c2ccc(O)c(O)c2)c1 [Piceatannol],0.717 ± 0.04
2,CC(=O)Nc1nc(C)c(-c2ccc(Cl)c(S(=O)(=O)NCCO)c2)s1,0.603 ± 0.057
3,O=c1ncn2nc(Sc3ccc(F)cc3F)ccc2c1-c1c(Cl)cccc1Cl,0.5 ± 0.14
4,C#Cc1cccc(Nc2ncnc3cc4c(cc23)OCCOCCOCCO4)c1 [Icotinib],0.64 ± 0.075
5,Cc1cc(Nc2ncc(Cl)c(Nc3ccccc3S(=O)(=O)C(C)C)n2)c(OC(C)C)cc1C1CCNCC1 [Ceritinib (LDK378)],0.513 ± 0.057
6,"CO[C@H]1C[C@@H]2CC[C@@H](C)[C@@](O)(O2)C(=O)C(=O)N2CCCC[C@H]2C(=O)O[C@H]([C@H](C)C[C@@H]2CC[C@@H](OP(C)(C)=O)[C@H](OC)C2)CC(=O)[C@H](C)/C=C(\C)[C@@H](O)[C@@H](OC)C(=O)[C@H](C)C[C@H](C)/C=C/C=C/C=C/1C [Ridaforolimus (Deforolimus, MK-8669)]",0.847 ± 0.14
7,CC(C)(C)Cn1c(N)nc2ccc(-c3[nH]c(C(C)(C)C)nc3-c3ccc(F)cc3)nc21,0.71 ± 0.017
8,"O=C(c1ccc(F)c(F)c1Nc1ccc(I)cc1F)N1CC(O)([C@@H]2CCCCN2)C1 [Cobimetinib (GDC-0973, RG7420)]",0.797 ± 0.032
9,CS(=O)(=O)CCNCc1ccc(-c2ccc3ncnc(Nc4ccc(OCc5cccc(F)c5)c(Cl)c4)c3c2)o1 [Lapatinib],1.21 ± 0.064
10,Cc1cnc(Nc2ccc(OCCN3CCCC3)cc2)nc1Nc1cccc(S(=O)(=O)NC(C)(C)C)c1,0.433 ± 0.093
11,"C[C@H](Nc1ncnc2nc[nH]c12)c1cc2cccc(Cl)c2c(=O)n1-c1ccccc1 [Duvelisib (IPI-145, INK1197)]",0.717 ± 0.025
12,O=C(O)c1ccc(Nc2ncc3c(n2)-c2ccc(Cl)cc2C(c2c(F)cccc2F)=NC3)cc1,0.433 ± 0.045
13,CCC[C@H](NC(=O)/C(C#N)=C/c1cccc(Br)n1)c1ccccc1 [Degrasyn (WP1130)],0.793 ± 0.064
14,CNc1nc(-c2ccc3c(N)n[nH]c3c2)cc(N2C[C@@H](C(=O)NC3CCCCC3)CC[C@H]2C)n1,0.647 ± 0.13
15,CC[C@@H]1C(=O)N(C)c2cnc(Nc3ccc(C(=O)NC4CCN(C)CC4)cc3OC)nc2N1C1CCCC1,0.553 ± 0.031
16,COc1ccc(CNC(=O)Nc2ncc([N+](=O)[O-])s2)cc1,0.45 ± 0.03
17,CC(C)Nc1cc(-c2c[nH]c(C(=O)N[C@H](CO)c3cccc(Cl)c3)c2)c(Cl)cn1,0.753 ± 0.076
18,Nc1cccc(-c2cc3c(Oc4cccc(O)c4)ncnc3[nH]2)c1,0.483 ± 0.046
19,"CN1CCN(c2ccc3nc(-c4c(N)c5c(F)cccc5[nH]c4=O)[nH]c3c2)CC1 [Dovitinib (TKI-258, CHIR-258)]",0.827 ± 0.1

row,SMILES,relative cell viability
1,CNc1nc(Nc2cn(C(C)(C)C#N)nc2C)ncc1C(F)(F)F,0.757 ± 0.1
2,Cn1cc(-c2ccc3ncc(Cc4ccc5ncccc5c4)n3n2)cn1,0.727 ± 0.11
3,N#Cc1c(NC(=O)c2cccc3ccccc23)sc2c1CCCC2 [JNK Inhibitor IX],0.573 ± 0.049
4,CNC(=O)c1cc(Oc2ccc(NC(=O)Nc3ccc(Cl)c(C(F)(F)F)c3)cc2)ccn1 [Sorafenib],0.693 ± 0.14
5,CC[C@@](C)(Nc1ccnc(-c2c[nH]c3ncccc23)n1)C(=O)NCC(F)(F)F [Decernotinib (VX-509)],0.823 ± 0.042
6,Cn1cc(/C=C2\C(=O)Nc3cccnc32)c2ccccc21,0.927 ± 0.015
7,O=C(Cc1ccc(-c2ccc(OCCN3CCOCC3)cc2)cn1)NCc1ccccc1,0.627 ± 0.16
8,C=CC(=O)N1CCC[C@@H](n2nc(-c3ccc(Oc4ccccc4)cc3)c3c(N)ncnc32)C1,0.933 ± 0.11
9,O=C(c1cccc(Cl)c1F)N1CCN(Cc2cccc(Nc3nccs3)n2)CC1,0.573 ± 0.049
10,O=C1NC(=O)/C(=C/c2ccc3c(c2)OC(F)(F)O3)S1,0.82 ± 0.07
11,COc1cc2nccc(Oc3ccc(NC(=O)Nc4cc(C)on4)c(Cl)c3)c2cc1OC [Tivozanib (AV-951)],0.23 ± 0.11
12,O=C(NCc1ccccc1)c1csc(Nc2ccncn2)n1 [Thiazovivin],0.557 ± 0.24
13,O=C1NC(=O)[C@@H](c2cn3c4c(cccc24)CCC3)[C@@H]1c1c[nH]c2ccccc12 [Tivantinib (ARQ 197)],0.64 ± 0.085
14,CN(C[C@@H]1COCCO1)S(=O)(=O)Nc1ccc2ccc3ncc(-c4cnn(C)c4)cc3c(=O)c2c1,0.657 ± 0.25
15,C=CC(=O)Nc1cccc(Sc2nc(Nc3ccc(N4CCN(C)CC4)cc3)ncc2Cl)c1,0.423 ± 0.035
16,Cc1cc(Nc2cc(CN3CCOCC3)c3nc(C)c(Cc4ccc(Cl)cc4F)n3n2)n[nH]1,0.383 ± 0.095
17,NC1(c2ccc(-c3nc4ccn5c(=O)[nH]nc5c4cc3-c3ccccc3)cc2)CCC1,0.467 ± 0.1
18,CCN(CC)CCCC(C)Nc1ccnc2cc(Cl)ccc12 (stereo not drawn) [Chloroquine Phosphate],0.817 ± 0.12
19,CCOc1ccn(-c2ccc(F)cc2)c(=O)c1C(=O)Nc1ccc(Oc2ccnc(N)c2Cl)c(F)c1,0.51 ± 0.092
